Bioassay records as filed in PubChem.
A selection: hits, their analogues and other compounds. The true share with any hit is near 3.3%.
VACV mCherry inh: inhibitors of vaccinia virus infection (mCherry reporter signal) | Vaccinia virus mCherry reporter infection, fluorescence | Potency, µM (top dose mostly 36.5 µM), usual class: inhibitors | hit rate 0.63% among 310,000 | AID 720579; calls by dose curve; tested in A549 cells; also: nearly all actives have a fitted effect of over 35% in size
HCV inh: HCV inhibition; Huh7.5.1 HCVcc-Cre infection, luciferase reporter, 44 h; Potency, µM (titrated, usually from 41.8 µM), hits mostly inhibitors; hit rate 3.4% among 340,000; active = well fitted inhibition curve with a large enough effect; inconclusive = small, poorly fitted or top-dose-only effect, or another doubt; inactive = no such curve, though single readings can be large or run the other way
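Infectious HCV cell culture screen: compound-treated cells (1,000/well, pre-plated 4 h) are infected with HCVcc-Cre at roughly 0.5 moi and grown 44 h. Infection is quantified by luciferase signal after 15 min substrate incubation at room temperature.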
VACV Venus inh: inhibitors of vaccinia virus (Venus reporter). Vaccinia virus Venus reporter expression, fluorescence. Potency, µM (highest dose often 36.5 µM), usual class: inhibitors. hit rate 0.46% among 330,000; calls by dose curve; tested in A549 cells; also: nearly all actives have a fitted effect of over 30% in size
Numbers stand for hits; - = inactive; ? = inconclusive; . = no result given; [ ] = another dose, or the depositor's remark.

SMILES	VACV mCherry inh	HCV inh	VACV Venus inh
O=C(CN1c2ccccc2Sc2ccccc21)NNC(=S)Nc1ccc(Cl)cc1Cl	-	-	-
O=c1nccc(N/N=C/c2ccccc2O)[nH]1	1µM	?	?
COc1ccc(F)cc1S(=O)(=O)N1CCC(C(N)=O)CC1	?	-	13µM
COCCNC(=O)C(=O)NCC1OCCN1S(=O)(=O)c1ccc(F)cc1 (stereo not given)	-	-	-
CC1CCCN(S(=O)(=O)c2ccc(NC(=O)CNC3CCCC3)cc2)C1 (stereo not given)	-	-	-
CN1CCN(Cc2c(C(=O)N/N=C/c3cccc(Br)c3)nnn2-c2nonc2N)CC1	.	-	.
CC(=O)c1cn(CCOc2ccccc2C)c2ccccc12	.	0.79µM	.
O=C(N/N=C/c1cccc(Oc2ccc([N+](=O)[O-])cc2[N+](=O)[O-])c1)c1cncc(Br)c1	?	?	-
CCOC(=O)c1ccc(N2C(=O)c3n[nH]c(C)c3C2c2ccc(OCC)cc2)cc1 (stereo not given)	-	.	-
COc1ccccc1C(=O)NCC(=O)OC(C)C(=O)N1CCOCC1 (stereo not given)	-	-	-
CC1CN(CC(=O)NCC2(N3CCOCC3)CCCC2)Cc2cc(Cl)ccc2O1 (stereo not given)	-	.	-
COc1ccc(NC(=O)c2ccc(-c3nn(C)c(=O)c4ccccc34)cc2)cc1C(N)=O	.	-	.
COc1ccc(-c2csc(Nc3ncccn3)n2)cc1C	.	-	.
O=S(=O)(O)CCS	-	-	-
CN(C)c1cccc(C(=O)Nc2cccc(F)c2)c1	-	-	-
Cc1ccc(NC(=O)CSc2nc(-c3cccs3)cc(C(F)(F)F)n2)cc1C	-	.	-
O=C(O)c1ccc(C(=O)O)c(C(=O)c2ccc(NC(=O)c3ccccc3)cc2)c1	.	-	.
O=C(CSc1nnc(-c2cccs2)o1)c1cccs1	?	-	?
c1ccc(COc2ccc(OCCCCN3CCCCC3)cc2)cc1	-	25.1µM	-
CCN(CC)CCCOC(=O)C(OC(C)C)(c1ccccc1)c1ccccc1	.	7.1µM	.
Cn1c(=O)cc(OCCCC(=O)Nc2cccc(Cl)c2)c2ccccc21	-	.	-
CN1C2CCC1/C(=C/c1ccccn1)C(=O)/C2=C\c1ccccn1	2.5µM	3.5µM	6.3µM
COc1cccc(N2CCN(S(=O)(=O)c3cc(-c4cc(C)no4)ccc3C)CC2)c1	-	.	-
N=C(N)Sc1nc(N2CCCCC2)nc(N2CCCCC2)n1	-	-	-
OC(c1ccccc1)(c1ccccc1)c1nccn1-c1ccccc1	-	-	-
SMILES	VACV mCherry inh	HCV inh	VACV Venus inh
Cc1cccnc1C(c1ccc(F)cc1)N(C)C(=O)C1CCN(CCOc2ccc(Cl)cc2Cl)CC1 (stereo not given)	-	.	-
Cc1ccccc1CSc1cn(CC(=O)N2CCCCC2)c2ccccc12	-	.	-
COCCn1nnnc1CN1CCC(O)(c2cccc(C(F)(F)F)c2)CC1	-	-	-
CN(C)C(=O)CSc1nnc(-c2cc(-c3cccs3)nc3ccccc23)o1	.	?	5µM
c1ccc2c(c1)[nH]c1c(N3CCN(C4CCCCC4)CC3)ncnc12	-	-	-
CCOC(=O)C1(Cc2ccc(Cl)cc2)CCN(C(C)Cc2ccc(O)c(OC)c2)CC1 (stereo not given)	.	10µM	.
Cc1cccc(NS(=O)(=O)Cc2ccccc2)n1	.	-	-
COc1cccc(CC(O)CC2c3c(cc4c(c3OC)OCO4)CCN2C)c1 (stereo not given)	-	?	?
COc1ccc(NC(=O)Cn2nc(-c3ccccc3)c3cnc4ccc(C)cc4c32)cc1	-	.	-
COc1ccc(OC)c(/C=C/c2ccc3ccccc3[n+]2C)c1	-	.	-
CCOC(=O)C1(CCOc2ccccc2)CCN(Cc2cccc(-n3cccn3)c2)CC1	.	13µM	.
Cc1nc2c(sc3nc(N4CCOCC4)c4c(c32)CC(C)(C)OC4)c(-c2ccc(Cl)cc2)c1C(=O)O	.	13µM	.
CN(c1ccccc1)S(=O)(=O)c1cccc(NC(=O)c2nn(C)c(=O)c3ccccc23)c1	.	4.47µM	.
O=C(NCCc1nc2ccccc2n1CCCOc1ccccc1Cl)C1CCCCC1	-	.	?
COc1cccc(C(=O)Nc2cc(NC(=O)c3cccs3)ccc2C)c1	.	-	.
CSc1ccc(C(=O)C2CCCN(S(=O)(=O)N(C)C)C2)cc1 (stereo not given)	-	-	-
COc1ccc(S(=O)(=O)Nc2ccc3c(c2)OCCO3)cc1Cl	?	11µM	-
Cc1ccc2nc(N(CCCN(C)C)C(=O)c3ccc4c(c3)CCCC4)sc2c1	?	11µM	?
CC(=O)c1ccc(OCc2cc(C(=O)N3CCCCC3c3cccnc3)no2)cc1 (stereo not given)	-	?	-
Cc1cccc(-n2c(SCc3cc(=O)n4ccsc4n3)nc3ccccc32)c1	-	7.9µM	-
Cc1ccc(CN2[C@H]3CCCC[C@@H]3OCCS2(=O)=O)cc1	-	.	-
COc1ccc(NC(=O)Nc2ccc(Cc3ccncc3)cc2)cc1OC	?	?	-
C(=N\n1c2ccccc2c2ccccc21)/c1ccccc1	-	?	-
CC(=O)Oc1ccc(-c2csc(Nc3ccc(S(N)(=O)=O)cc3)n2)cc1	-	?	-
CCOc1ccc(/C=C/C(=O)Nc2sc3c(c2C(=O)OC)C(C(=O)OC)CC3)cc1 (stereo not given)	-[7.34 µM]	.	-[7.34 µM]
SMILES	VACV mCherry inh	HCV inh	VACV Venus inh
O=C(NCCc1ccccn1)C1CC12CCN(C(=O)c1ccc(F)cc1Cl)CC2 (stereo not given)	-	.	-
O=C(/C=C/c1ccc(F)cc1)NNC(=O)CCN1CCN(Cc2ccccc2)CC1	11.2µM	-	?
CCOc1ccc(-c2nnn(CC(=O)Nc3cc(OC)ccc3OC)n2)cc1OCC	?	-	-
Nc1ncnc2oc(-c3ccoc3)c(-c3ccco3)c12	?	.	-
COc1ccc(C/C(N)=N/n2cnnc2)cc1	-	-	-
CCOc1ccc(NC(=O)Cn2nnc(C(=O)Nc3ccc(OCC)cc3)c2N)cc1	-	.	-
COC(=O)[C@@]1(C)[C@H]2C(=O)N(Cc3ccccc3)C(=O)[C@H]2[C@H]2CN(C)C(=NC3CCCCC3)N21	-	0.56µM	-
CC[C@]12c3[nH]c4cc(CCC(=O)N(C)C)ccc4c3CCN1C(=O)[C@@H](CC(=O)NCc1cccc(C(F)(F)F)c1)C[C@@H]2C(=O)N1CCN(C(=O)C2CC2)CC1	-	0.56µM	-
Nc1c(Cl)cnn(-c2ccccc2)c1=O	.	-	.
CCCCCCc1ccc(-c2ncc(N)cn2)cc1	.	5.62µM	.
CCOc1ccccc1NC(=O)Cn1nnc(-c2ccc(OCC)c(OCC)c2)n1	?	8.9µM	?
Brc1cnc(N2CCCC2)nc1N1CCOCC1	.	22.4µM	.
Cc1ccc(S(=O)(=O)Nc2ccc3c(c2)OCCO3)cc1C	-	-	-
CCn1c(=O)c(C(=O)Nc2ncccc2O)c(O)c2ccccc21	?	-	-
CCOc1ccc(-c2cc(N)n(S(=O)(=O)c3ccc(OC)c(OC)c3)n2)cc1	-	22µM	-
N/C(=N\OC(=O)c1cc([N+](=O)[O-])ccc1Cl)c1ccccn1	-	11µM	-
Cc1nnc(SCCn2c(N3CCC(Cc4ccccc4)CC3)nc3c2c(=O)[nH]c(=O)n3C)s1	-	?	-
CCc1cccc(C)c1Nc1c(-c2cccs2)nc2nc(C)cc(C)n12	-	.	-
CCOc1ccc(NC(=S)N(CCc2c(C)[nH]c3ccc(C)cc23)Cc2ccco2)cc1	-	11µM	-
